Our source for the AC50 and outcome values is PubChem BioAssay (EPA / NIEHS).

Structures are written as SMILES. Activity calls are given as the source filed them. How the source made its calls: active means hit-call score of the fitted dose curve at least 0.9, where 1 is the maximum; inactive means score below 0.9.

Read-out in test [1]: Macrophage colony-stimulating factor (MCSF), CSF1 (gene 1435)
In words: BSK_hDFCGF_MCSF: BioMAP Diversity Plus: hDFCGF Assay for Macrophage colony-stimulating factor (MCSF) Biomarker Activity (AID 2283060). Conditions: primary human foreskin fibroblasts; actives raise or lower the signal. The method in brief:
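Primary human foreskin fibroblasts dosed with chemical; 24 h later, M-CSF quantified by ELISA; curves fitted in both directions vs DMSO negative control.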

Test [2] can be described thus: BSK_hDFCGF_SRB: Viability Assessment in the BioMAP Diversity Plus: hDFCGF Assay (AID 2283061).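 Further: cells exposed to compound for 24 h before the read.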 To be noted: primary human foreskin fibroblasts. The method in brief: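 Readout is SRB absorbance at 560 nm, reflecting total protein in parallel cultures of human foreskin fibroblasts harvested 24 h after chemical dosing. Activity was fitted bidirectionally relative to DMSO.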

Read-out in test [3]: TIMP metallopeptidase inhibitor 1 (TIMP1), TIMP1 (gene 7076)
In words: BSK_hDFCGF_TIMP1: BioMAP Diversity Plus: hDFCGF Assay for TIMP metallopeptidase inhibitor 1 (TIMP1) Biomarker Activity (AID 2283062). Conditions: primary human foreskin fibroblasts; actives raise or lower the signal. The method in brief: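 Human skin fibroblasts (primary), hDFCGF system; compound exposure 24 h; TIMP-1 by ELISA; bidirectional fit vs DMSO negative control; overt cytotoxicity by SRB in parallel wells.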

Read-out in test [4]: Monokine induced gamma interferon (MIG), CXCL9 (gene 4283)
In words: BSK_hDFCGF_MIG: BioMAP Diversity Plus: hDFCGF Assay for Monokine induced gamma interferon (MIG) Biomarker Activity (AID 2283063). To be noted: primary human foreskin fibroblasts; actives raise or lower the signal. The method in brief: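 Chemicals were added to primary human foreskin fibroblast cultures, which were sampled 24 h later. MIG levels were then quantified by ELISA and responses fitted in both directions relative to DMSO.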

Read-out in test [5]: Vascular cell adhesion molecule 1 (VCAM1), VCAM1 (gene 7412)
As to the kind of experiment: BSK_hDFCGF_VCAM1: BioMAP Diversity Plus: hDFCGF Assay for Vascular cell adhesion molecule 1 (VCAM1) Biomarker Activity (AID 2283065).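 On AC50: VCAM-1 protein level quantified by ELISA after 24 h chemical exposure.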 To be noted: primary human foreskin fibroblasts; actives raise or lower the signal. The method in brief:
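Human foreskin fibroblast primary cells, chemical exposure 24 h; VCAM-1 by ELISA; bidirectional fit, DMSO = negative control/baseline.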

Read-out in test [6]: Plasminogen activator inhibitor-1 (PAI1), SERPINE1 (gene 5054)
In words: BSK_hDFCGF_PAI1: BioMAP Diversity Plus: hDFCGF Assay for Plasminogen activator inhibitor-1 (PAI1) Biomarker Activity (AID 2283066). To be noted: primary human foreskin fibroblasts; actives raise or lower the signal. The method in brief:
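Fibroblasts from human foreskin were treated with test chemical. After 24 h, PAI-1 was measured by ELISA. Activity was fitted in both directions relative to DMSO.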

Read-out in test [7]: Intercellular Adhesion Molecule 1 (ICAM1), ICAM1 (gene 3383)
In words: BSK_KF3CT_ICAM1: BioMAP Diversity Plus: KF3CT Assay for Intercellular Adhesion Molecule 1 (ICAM1) Biomarker Activity (AID 2283067). To be noted: primary human keratinocytes with fibroblasts; actives raise or lower the signal. Summed up:
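ICAM-1 levels are measured by ELISA 24 h after dosing a primary human co-culture of keratinocytes and foreskin fibroblasts. Activity in either direction is fitted relative to DMSO vehicle.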

Read-out in test [8]: Interferon-gamma inducible Protein 10 (IP10), CXCL10 (gene 3627)
In words: BSK_KF3CT_IP10: BioMAP Diversity Plus: KF3CT Assay for Interferon-gamma inducible Protein 10 (IP10) Biomarker Activity (AID 2283068). To be noted: primary human keratinocytes with fibroblasts; actives raise or lower the signal. Summed up: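 ELISA read-out of IP-10 after 24 h chemical dosing of human skin primary co-culture (keratinocytes, foreskin fibroblasts). Gain or loss of signal relative to DMSO, bidirectional curve fit.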

Test [9] is described as follows: BSK_KF3CT_SRB: Viability Assessment in the BioMAP Diversity Plus: KF3CT Assay (AID 2283069).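 Further: read 24 h after compound addition; fitted for both signal gain and loss against DMSO baseline.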 Conditions: primary human keratinocytes with fibroblasts. Summed up: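 Overt cytotoxicity is assessed as total protein by sulforhodamine B staining in parallel human skin co-cultures at 24 h after dosing. DMSO serves as negative control and baseline.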
Read-out in test [10]: Interleukin-1 alpha (IL1a), IL1A (gene 3552)
As to the kind of experiment: BSK_KF3CT_IL1a: BioMAP Diversity Plus: KF3CT Assay for Interleukin-1 alpha (IL1a) Biomarker Activity (AID 2283070). Conditions: primary human keratinocytes with fibroblasts; actives raise or lower the signal. Summed up:
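Readout is IL-1a level by ELISA, compared bidirectionally with DMSO as baseline. Cells: human keratinocytes co-cultured with foreskin fibroblasts, harvested 24 h post-dose.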

Read-out in test [11]: TIMP metallopeptidase inhibitor 2 (TIMP2), TIMP2 (gene 7077)
As to the kind of experiment: BSK_KF3CT_TIMP2: BioMAP Diversity Plus: KF3CT Assay for TIMP metallopeptidase inhibitor 2 (TIMP2) Biomarker Activity (AID 2283071). Conditions: primary human keratinocytes with fibroblasts; actives raise or lower the signal. Summed up:
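Chemicals were dosed onto human skin primary co-cultures of keratinocytes and foreskin fibroblasts, and TIMP-2 was measured by ELISA after 24 hours. Activity in either direction was fitted relative to DMSO.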

Read-out in test [12]: Transforming growth factor beta 1 (TGFb1), TGFB1 (gene 7040)
As to the kind of experiment: BSK_KF3CT_TGFb1: BioMAP Diversity Plus: KF3CT Assay for Transforming growth factor beta 1 (TGFb1) Biomarker Activity (AID 2283072). Conditions: primary human keratinocytes with fibroblasts; actives raise or lower the signal. The method in brief: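 KF3CT co-culture (keratinocytes + fibroblasts), 24 h exposure → TGF-b1 ELISA → bidirectional fit, DMSO = baseline. Parallel SRB total-protein staining (0.1% SRB, 10% TCA fixation, 560 nm) for cytotoxicity.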

Read-out in test [13]: C-C motif chemokine 2 (Homo sapiens) (UniProt P13500)
As to the kind of experiment: BSK_KF3CT_MCP1: BioMAP Diversity Plus: KF3CT Assay for Monocyte Chemoattractant Protein 1 (MCP1/CCL2) Biomarker Activity (AID 2283073). Conditions: primary human keratinocytes with fibroblasts; actives raise or lower the signal. Summed up: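 ELISA readout of MCP-1 after 24 h chemical dosing of a human skin primary co-culture of keratinocytes and foreskin fibroblasts. Activity was fitted in both directions against DMSO.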

Read-out in test [14]: Matrix Metallopeptidase 9 (MMP9), MMP9 (gene 4318)
In words: BSK_KF3CT_MMP9: BioMAP Diversity Plus: KF3CT Assay for Matrix Metallopeptidase 9 (MMP9) Biomarker Activity (AID 2283074). Conditions: primary human keratinocytes with fibroblasts; actives raise or lower the signal. The method in brief: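 Values come from bidirectional fitting relative to DMSO of MMP-9 levels, which were measured by ELISA. Measurements were taken 24 h after chemical dosing of a keratinocyte and foreskin fibroblast co-culture.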

Read-out in test [15]: urokinase plasminogen activator (uPA), PLAU (gene 5328)
In words: BSK_KF3CT_uPA: BioMAP Diversity Plus: KF3CT Assay for urokinase plasminogen activator (uPA) Biomarker Activity (AID 2283075). Conditions: primary human keratinocytes with fibroblasts; actives raise or lower the signal. Summed up:
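Values derive from bidirectional fitting against DMSO controls. Keratinocyte/foreskin fibroblast co-cultures received chemical; 24 h later uPA was detected by ELISA, with SRB total-protein staining in parallel wells for overt cytotoxicity.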

Read-out in the next test: CD40, CD40 (gene 958)
As to the kind of experiment: BSK_LPS_CD40: BioMAP Diversity Plus: LPS Assay for CD40 Biomarker Activity (AID 2283076). Conditions: primary human HUVEC with PBMC; actives raise or lower the signal. Summed up: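 Cells were dosed, incubated 24 h, then assayed for CD40 by ELISA. Gain or loss of signal was analysed relative to DMSO controls. The culture paired human umbilical vein endothelium with peripheral blood mononuclear cells.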

Read-out in test [16]: E-selectin (Homo sapiens) (UniProt P16581)
In words: BSK_LPS_Eselectin: BioMAP Diversity Plus: LPS Assay for Eselectin Biomarker Activity (AID 2283077). Conditions: primary human HUVEC with PBMC; actives raise or lower the signal. The method in brief: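 Primary human vascular co-culture (endothelium plus PBMC) was dosed with chemical, then E-selectin quantified by ELISA at 24 h. Endpoint values derive from bidirectional curve fitting relative to DMSO.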

Read-out in test [17]: Interleukin-8 (IL8), CXCL8 (gene 3576)
In words: BSK_LPS_IL8: BioMAP Diversity Plus: LPS Assay for Interleukin-8 (IL8) Biomarker Activity (AID 2283078). To be noted: primary human HUVEC with PBMC; actives raise or lower the signal. The method in brief: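 Readout is IL-8 by ELISA, taken 24 h after compounds were added to LPS-stimulated endothelial/PBMC co-cultures. Both increases and decreases relative to DMSO control were scored through bidirectional fitting.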

Test [18] is described as follows: BSK_LPS_SRB: Viability Assessment in the BioMAP Diversity Plus: LPS Assay (AID 2283079).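 Further: total protein by sulforhodamine B absorbance as a cytotoxicity measure; measured one day after compound addition; fitted in both directions against DMSO so loss or gain of signal counts.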 To be noted: primary human HUVEC with PBMC. Summed up: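 Readout is SRB absorbance at 560 nm (0.1% stain, TCA-fixed parallel cultures) as a total-protein cytotoxicity measure. Cells: primary human umbilical vein endothelium plus peripheral blood mononuclear cells, 24 h after chemical exposure; DMSO served as baseline.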

Read-out in test [19]: Matrix Metallopeptidase 1 (MMP1), MMP1 (gene 4312)
In words: BSK_hDFCGF_MMP1: BioMAP Diversity Plus: hDFCGF Assay for Matrix Metallopeptidase 1 (MMP1) Biomarker Activity (AID 2283064). Conditions: primary human foreskin fibroblasts; actives raise or lower the signal. Summed up:
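Human foreskin fibroblasts exposed to chemical for 24 h; MMP1 detected by ELISA, with DMSO as baseline for bidirectional fitting.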

E-selectin (Homo sapiens), sequence (P16581 whole entry, looked up): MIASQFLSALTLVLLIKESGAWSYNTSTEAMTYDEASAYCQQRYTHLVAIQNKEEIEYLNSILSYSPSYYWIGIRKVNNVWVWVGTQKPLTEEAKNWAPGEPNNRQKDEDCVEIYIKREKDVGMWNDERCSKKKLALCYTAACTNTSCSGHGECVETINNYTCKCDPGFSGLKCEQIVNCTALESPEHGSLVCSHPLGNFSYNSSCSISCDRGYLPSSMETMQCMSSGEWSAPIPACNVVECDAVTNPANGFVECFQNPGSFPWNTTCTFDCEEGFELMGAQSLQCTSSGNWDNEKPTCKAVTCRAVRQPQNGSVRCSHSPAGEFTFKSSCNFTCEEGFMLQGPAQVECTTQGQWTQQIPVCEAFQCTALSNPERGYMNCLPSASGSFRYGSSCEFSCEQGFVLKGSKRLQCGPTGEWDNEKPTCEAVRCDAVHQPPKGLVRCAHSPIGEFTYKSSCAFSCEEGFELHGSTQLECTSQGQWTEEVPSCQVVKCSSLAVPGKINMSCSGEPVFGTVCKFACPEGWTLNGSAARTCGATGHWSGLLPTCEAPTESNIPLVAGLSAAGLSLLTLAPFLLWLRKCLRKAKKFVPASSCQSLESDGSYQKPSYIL

On to `N=C(N)c1ccc(OCCCCCOc2ccc(C(=N)N)cc2)cc1`, for which the AC50 in test [1] was 20.6 µM (active); in [2], 25.8 µM (active); in test [3] it was 27.2 µM (active); in test [5] it was 28.1 µM (active); in test [6], 28.5 µM (active); in test [17] it was 12.7 µM (active). The outcome in test [4], in test [7], in test [8], in test [9], in [10] and in test [11] was inactive. In addition, the outcome in test [12] is “inactive”; in [13] it was “inactive”; in test [14], “inactive”; in test [15] it was “inactive”; in the test with CD40, CD40 (gene 958), “inactive”; in [16], “inactive”. Also, the outcome in test [18] was inactive.
For the compound `C=CC(C)(CCC=C(C)C)OC(C)=O` (stereo not given), the outcome in test [1], in test [3], in [4], in test [19], in test [5] and in [7] was inactive. The outcome was “inactive” in [8]; “inactive” in test [9]; “inactive” in test [10]; “inactive” in [12]; “inactive” in [13]; “inactive” in the test with CD40, CD40 (gene 958). Besides, the result in test [16], in test [17] and in test [18] was inactive. Besides, the AC50 in [2] is 36.1 µM (active); in test [6], 29.8 µM (active); in [11] it was 32 µM (active); in [15], 31.2 µM (active).
As to `NC(=NCCCCCCN=C(N)/N=C(\N)Nc1ccc(Cl)cc1)/N=C(\N)Nc1ccc(Cl)cc1`, the AC50 in test [1] is 4.84 µM (active); in [2] it was 4.77 µM (active); in test [3] it was 6.5 µM (active); in [19] it was 7.45 µM (active); in test [5], 5.46 µM (active); in test [6] it was 3.67 µM (active). For the same compound, the AC50 in test [7] was 7.53 µM (active); in test [8] it was 6.16 µM (active); in test [9], 4.79 µM (active); in test [10], 4.32 µM (active); in [11] it was 5.01 µM (active); in [12], 2.35 µM (active). Besides, the AC50 is 6.01 µM (active) in test [13]; 4.99 µM (active) in [15]; 5.33 µM (active) with CD40, CD40 (gene 958); 2.36 µM (active) in test [17]; 5.33 µM (active) in test [18].

A word on the AC50: it is the concentration giving half of the maximal activity seen.
